Compound activity as filed in PubChem BioAssay.
Sampled rows, rich in hits. Any-hit rate of the full collection: about 9%.
HPGD inh: qHTS Assay for Inhibitors of HPGD (15-Hydroxyprostaglandin Dehydrogenase). purified HPGD, NADH fluorescence kinetic, PGE2 substrate. Potency, µM, without a hit: at the highest dose activity change, negative = inhibition, usual class: inhibitors. hit rate 4.3% among 150,000. AID 894, 2007; further: potency means the concentration at half of the fitted maximal effect
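20 nM HPGD preincubated 15 min at room temperature with compound in 50 mM Tris-HCl pH 8, 0.01% Tween 20. Started with 1 mM NAD+ and 30 uM prostaglandin E2; NADH fluorescence (360/450 nm) read 5 times over 30-s intervals, last minus first.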
ALDH1A1 block: qHTS Assay for Inhibitors of Aldehyde Dehydrogenase 1 (ALDH1A1) | Aldehyde dehydrogenase 1A1 (Homo sapiens), P00352 | Purified ALDH1A1, NADH fluorescence, propionaldehyde substrate | Potency, µM (series often up to 75.3 µM), without a hit: at the top dose activity, negative = inhibition, actives largely listed as inhibitors | hit rate 7.3% among 220,000 | AID 1030, 2008;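 further: potency means the concentration at half of the fitted maximal effect; plate controls were no enzyme wells and a reference inhibitor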
Target sequence (P00352 whole entry, looked up): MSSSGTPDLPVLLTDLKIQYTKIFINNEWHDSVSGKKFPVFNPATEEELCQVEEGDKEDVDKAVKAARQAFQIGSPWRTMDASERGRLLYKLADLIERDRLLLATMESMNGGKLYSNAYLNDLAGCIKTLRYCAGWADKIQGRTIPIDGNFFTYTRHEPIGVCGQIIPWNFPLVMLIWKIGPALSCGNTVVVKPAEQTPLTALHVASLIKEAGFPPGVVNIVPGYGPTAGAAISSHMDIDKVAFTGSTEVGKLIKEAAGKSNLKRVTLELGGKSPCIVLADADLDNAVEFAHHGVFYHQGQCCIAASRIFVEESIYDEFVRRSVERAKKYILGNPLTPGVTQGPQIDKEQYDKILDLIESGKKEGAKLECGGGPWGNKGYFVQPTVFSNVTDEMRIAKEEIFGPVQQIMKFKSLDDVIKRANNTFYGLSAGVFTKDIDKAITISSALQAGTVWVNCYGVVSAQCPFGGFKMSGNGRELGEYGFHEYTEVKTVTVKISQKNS
IMPase inh: qHTS Assay for Identifying the Cell-Membrane Permeable IMPase Inhibitors | Inositol monophosphatase 1 (Rattus norvegicus), P97697 | CHO-M1 cells, IP1 accumulation, HTRF TR-FRET ratio | inhibition (IP1 accumulation), % at 46.1 µM | 120,000 tested, under 10 active | AID 901, 2007; active means well fitted curve in the direction sought with a large enough effect in the signal ratio, not every such curve was filed as active; inconclusive means small, poorly fitted or top-dose-only effect, or a change in a side signal; inactive means no such curve, though single readings can be large or run the other way; the % refers to the signal ratio;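 further: cells stimulated with carbachol in lithium chloride buffer; plate controls were DMSO basal wells for no effect and reference inhibitor wells for full effect; higher means more IMPase inhibition seen as more IP1 and lower FRET ratio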
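The IP-One HTRF competitive assay in carbachol-stimulated CHO-M1 cells quantifies cellular IP1. Compounds spanned up to 46 uM final, and activity is expressed as AC50 from concentration-response fits of the ratio and donor data.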
Numbers without * were called inactive; ? = inconclusive; nt = not tested or not shown; ! = a repeat was not active. Unless noted, the call rests on the fitted dose curve; in most records, active means well fitted inhibition curve with a large enough effect (not every such curve was filed as active); inconclusive means small, poorly fitted or top-dose-only effect, or another doubt; inactive means no such curve, though single readings can be large or run the other way. Unless noted, on the % scale 0 is the no-effect control and ±100 the full control effect.

SMILES | HPGD inh | ALDH1A1 block | IMPase inh
O=C(NCCCNCc1ccccc1)c1ccncc1 | 2% | 2µM* | 4
Cc1ccccc1-c1ccc(=O)n(CC(=O)Nc2ccc(N3CCOCC3)cc2)n1 | -5% | -1% | -3
COc1ccc(C(=O)CC(=O)c2ccc(C(C)(C)C)cc2)cc1 | -6% | ? | nt
FC(F)(F)c1nnc2ccc(Sc3ccccn3)nn12 | nt | 2% | nt
O=C(c1cnccn1)N1CCC2(CCCN(Cc3ccncc3)C2)CC1 | -7% | -3% | nt
CCCCn1c(/N=C/c2c[nH]c3ccccc23)nc2ccccc21 | -18% | 25µM* | 6
COc1ccc(CNc2ncnc3ccc(-c4cccc(NS(C)(=O)=O)c4)cc23)c(OC)c1 | nt | 3% | nt
CCSc1ccccc1C(=O)N1CCN(c2ccc([N+](=O)[O-])cc2)CC1 | nt | 14µM* | nt
COc1ccc(C(=O)CSc2nc3ccccc3n2CC(=O)c2ccccc2)cc1 | -5% | 25µM* | 11
CCOC(=O)CSc1nnc2n(-c3ccccc3)c(=O)c3c4c(sc3n12)COC(C(C)C)C4 (centres undefined) | nt | nt | 2
Cc1[nH]c2ccccc2c1C(=O)COC(=O)C1CC(=O)N(Cc2ccco2)C1 (centres undefined) | -10% | ? | -1
CC1(C(=O)CSc2n[nH]c(-c3ccccc3Cl)n2)CCC(=O)O1 (centres undefined) | -19% | ? | -9
CC(C)C(C)C | 2% | 25% | nt
Cc1ccc(S(=O)(=O)N2CCC(=O)N(C(COCc3ccc(C(F)(F)F)cc3)Cc3ccccc3)CC2)cc1 (centres undefined) | -18% | -6% | nt
CN1CCN(S(=O)(=O)c2cc([N+](=O)[O-])ccc2N2CCCCCC2)CC1 | -10% | ? | 3
CC12CCC(=O)N1C(C(=O)OCC(=O)Nc1cc(S(=O)(=O)N3CCCCC3)ccc1Cl)CS2 (centres undefined) | -8% | 8% | nt
Cc1cc(C(=O)NCCCn2ccnc2)sc1-c1ccccc1 | -27% | ? | 1
CCOC(=O)c1cc(C)sc1NC(=O)CCC(=O)O | -16% | 8% | 0
CSc1nc(-c2ccccc2)nc(N2CCCC2)c1C(C)=O | 20µM* | 4% | ?
O=C(c1cnccn1)N1CCC2(CC1)CN(c1cccc(-c3ccccc3)c1)C2 | -17% | -7% | nt
CCN(c1ccc(NC(=O)CCNC(=O)c2ccco2)cc1)C(C)C | -12% | ? | nt
CC1(C)OC(=O)C(=CNc2cccc(C(=O)O)c2)C(=O)O1 | -13% | -1% | 2
CCCn1c(C)nc2c(NCCN(C(C)C)C(C)C)nc(C)nc21 | 0% | 3% | nt
COc1cccc(NS(=O)(=O)c2ccc3c(c2)C2C=CCC2C(c2ccc(C(=O)O)cc2)N3)c1 (centres undefined) | -28% | 20µM* | nt
Nc1nonc1C(=O)N1CCCC1 | nt | -4% | nt
SMILES | HPGD inh | ALDH1A1 block | IMPase inh
CC(CC(=O)Nc1cccnc1)c1ccccc1 (centres undefined) | nt | 3% | nt
COC(=O)C1=C(C(=O)OC)SC2(S1)C(C(=O)OC)=C(C(=O)OC)SC1=C2c2cc(C)ccc2NC1(C)C | 10µM* | 8.9µM* | 4
CCOC(=O)N1CCC(Nc2ncnc3c2cnn3-c2ccc(Cl)cc2)CC1 | ? | ? | 4
OC(c1ccc(Cl)cc1)c1nnc(-c2ccccc2)o1 (centres undefined) | 18µM* | 0% | -10
Cc1cnc(NC(=O)c2ccc3c(c2)C(=O)N(Cc2ccco2)C3=O)s1 | -8% | ? | 4
CC(=O)Nc1ccc(Br)c(Cl)c1 | nt | 2% | nt
CCCCCC(=O)NC(=S)Nc1ccc(N2CCOCC2)cc1 | -9% | ? | nt
CCN1/C(=C/C(C)=O)Sc2ccc(OC)cc21 | 13µM*! | ? | 6
O=C(O)c1cccc(N/N=C/c2cccs2)c1 | -13% | -10% | nt
COC(=O)Nc1sc2c(c1C(N)=O)CCCCCC2 | 14µM* | 8.9µM* | -13
O=C(Cc1cccc2ccccc12)Nc1nc(-c2cccc([N+](=O)[O-])c2)cs1 | -10% | -7% | -2
C=CCC(C)(O)c1cccc(C(F)(F)F)c1 (centres undefined) | -5% | 0% | nt
O=C(O)CCCCCCNS(=O)(=O)c1ccccc1 | -17% | ? | 4
COc1cc(OC)cc(C(=O)NC(=S)Nc2ccc3c4c(cccc24)CC3)c1 | -13% | 7.9µM* | -2
CCc1nnc(NC(=O)c2ccc3ncsc3c2)s1 | nt | -2% | nt
S=C(Nc1ccccc1)Nc1cc(Cl)ccc1Oc1ccccc1 | -8% | -4% | 7
Cc1ccc(C(=O)n2c(=S)nc3ccccn32)cc1 | 32µM* | 22µM* | -7
NC(=O)c1c(-c2ccc(Cl)cc2Cl)csc1NC(=O)Cc1ccccc1 | -15% | ? | nt
COc1cc(C(=O)NC(=S)Nc2cccc(-c3cc4ccccc4oc3=O)c2)cc(OC)c1OC | -6% | 14µM* | 4
Cc1cccc(-n2c(-c3ccoc3C)n[nH]c2=S)c1 | 25µM* | -3% | nt
CC1CCN(C(=O)C(C)Sc2nc(-c3ccccc3)cc(C(F)(F)F)n2)CC1 (centres undefined) | 16µM* | ? | 4
C=CCn1c(=O)/c(=C/c2ccc(O)cc2)s/c1=C(/C#N)c1nnc2n1CCCCC2 | -11% | ? | 7
Cc1cc(C)cc(N(CCC(=O)Nc2nnc(C3CC3)s2)S(=O)(=O)c2ccc(Cl)cc2)c1 | -10% | 9% | nt
CCOc1cccc(/C=C2\NC(=S)N(c3ccccc3)C2=O)c1O | nt | 20µM* | nt
Cn1c(=O)cc(SCC(=O)N2CCOCC2)c2ccc(Cl)cc21 | -26% | -7% | ?
SMILES | HPGD inh | ALDH1A1 block | IMPase inh
C/C(=N\Nc1ccc(F)cc1F)c1ccc(Br)s1 | nt | 13µM* | nt
O=C(NCc1cccs1)C(Cc1ccccc1)n1cccc1 (centres undefined) | -1% | 2% | 9
COc1ccc(/C=C(\C#N)C(=O)NCc2cccs2)cc1OC | -14% | 1% | nt
Cc1ccc(S(=O)(=O)NC2=C(N3CCN(Cc4ccccc4)CC3)C(=O)c3ccccc3C2=O)cc1 | -11% | -1% | -3
CCOc1ccc(NS(=O)(=O)c2ccc3c(c2)CCN3C(C)=O)cc1 | nt | nt | 9
CC(=O)O[C@H]1C[C@H]2CC[C@@H]3[C@H]4C[C@@H]([N+]5(C)CCCCC5)[C@@H](OC(C)=O)[C@]4(C)CC[C@@H]3[C@@]2(C)C[C@@H]1[N+]1(C)CCCCC1 | -1% | 3% | 12
COc1ccc(OC)c(C2CC(=O)N3CN(c4ccccc4F)CSC3=C2C#N)c1 (centres undefined) | 25µM* | 4µM* | 6
COc1cccc(NC(=O)N2CCCC2)c1 | nt | 2% | nt
CCOc1ccc(NC(=O)CS(=O)(=O)c2cn(CC)c3ccccc23)cc1 | -1% | 0% | 4
COc1cccc(-c2nnc(SCC(=O)N3CCCc4ccccc43)o2)c1 | 28µM* | 7.9µM* | 3
COCCN(C(=O)Cc1cccs1)c1nnc(-c2ccncc2)s1 | -5% | 13µM* | 0
CC1(C)Cc2c(sc3c2c(=N)n(Cc2ccco2)c(=O)n3CC(=O)Nc2ccc(Cl)cc2)CO1 | -21% | 20µM* | 3
O=c1[nH]c(SCc2nc3ccccc3c(=O)n2-c2ccccc2)nc2ccccc12 | ? | -4% | 6
COc1ccccc1S(=O)(=O)Nc1ccc(-c2nnc3n2CCCCC3)cc1 | 32µM* | ? | 2
